Assay outcomes (PubChem BioAssay)
Most compounds without a hit are left out; they make up all but 12% or so of the library.
L3MBTL1 inh: qHTS Assay for the Inhibitors of L3MBTL1; Lethal(3)malignant brain tumor-like protein 1 (Homo sapiens), Q9Y468; AlphaScreen L3MBTL1–H3K9me1 peptide binding; Potency, µM (doses to about 57.1 µM), for the others: at the highest dose activity, negative = inhibition, most hits filed as inhibitors; 230,000 compounds, 0.66% hits; also: % is scaled to controls: 0 for no effect and ±100 for the full control effect; nearly all actives have a fitted effect of over 60% in size
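Read-out is AlphaScreen signal from streptavidin donor and nickel chelate acceptor beads (10 ug/mL final each) bridging L3MBTL1 (50 nM) and biotinylated K9-monomethylated H3(1-15) peptide (75 nM), after 30 min compound exposure at room temperature.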
G9a block: qHTS Assay for Inhibitors of Histone Lysine Methyltransferase G9a; Histone-lysine N-methyltransferase EHMT2 (Homo sapiens), Q96KQ7; G9a H3K9 monomethylation, AlphaScreen, 2 h; Potency, µM (series often up to 102 µM), for the others: at the top dose activity, negative = inhibition, usual class: inhibitors; 350,000 compounds, 8.8% hits; also: % is scaled to controls: 0 for no effect and ±100 for the full control effect; nearly all actives have a fitted effect of over 75% in size
Target sequence (Q96KQ7 913-1193 limits assumed): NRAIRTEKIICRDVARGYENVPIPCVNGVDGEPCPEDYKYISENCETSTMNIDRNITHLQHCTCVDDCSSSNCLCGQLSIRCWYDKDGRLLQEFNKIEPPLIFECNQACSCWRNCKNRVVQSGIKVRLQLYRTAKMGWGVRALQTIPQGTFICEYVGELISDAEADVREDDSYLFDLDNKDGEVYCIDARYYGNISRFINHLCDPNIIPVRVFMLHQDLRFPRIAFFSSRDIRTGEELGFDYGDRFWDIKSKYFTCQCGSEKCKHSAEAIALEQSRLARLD
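Step 1: enzyme (final 20 nM) with compound, 15 min RT. Step 2: substrate peptide 500 nM and SAM 20 uM, 2 h RT. Step 3: anti-H3K9me1 antibody and AlphaScreen beads, 10 min, then plate read.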
Sfp inh: qHTS Assay for Inhibitors of Bacillus subtilis Sfp phosphopantetheinyl transferase (PPTase). 4'-phosphopantetheinyl transferase ffp (Bacillus subtilis), Q9F4F7. Biochemical Sfp PPTase activity, qHTS. Potency, µM, for inactives: largest response in the series, negative = inhibition, actives largely listed as inhibitors. 310,000 compounds, 3.5% hits;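 also: the enzyme is Sfp with the accession as filed and its product quenches rhodamine fluorescence; 0% = enzyme reaction without inhibitor and -100% = no enzyme wells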
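With Hepes-Na pH 7.6 buffer containing 10 mM MgCl2, Sfp (15 nM) modified BHQ-2-YbbR (12.5 uM) using rhodamine-CoA (5 uM). Two reads 30 minutes apart at 525/598 nm yielded each well's rate.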
HP1b chromo inh: HTS for Inhibitors of HP1-beta Chromodomain Interactions with Methylated Histone Tails | Chromobox protein homolog 1 (Homo sapiens), P83916 | AlphaScreen HP1-beta / biotin-H3K9me3 peptide binding | Potency, µM (titrated, usually from 114 µM), for the others: at the top dose activity change, negative = inhibition, actives largely listed as inhibitors | 390,000 compounds, 0.56% hits | AID 540317, 2011; also: nearly all actives have a fitted effect of over 70% in size
Target sequence (P83916 whole entry, looked up): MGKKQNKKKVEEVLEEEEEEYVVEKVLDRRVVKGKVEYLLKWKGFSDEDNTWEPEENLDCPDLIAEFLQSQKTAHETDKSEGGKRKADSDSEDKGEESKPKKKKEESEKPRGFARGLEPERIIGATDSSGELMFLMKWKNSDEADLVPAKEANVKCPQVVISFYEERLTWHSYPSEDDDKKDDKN
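HP1-beta protein (50 nM final) preincubated 30 min at room temperature with biotinylated H3(1-18)K9me3 peptide (50 nM) in PBS pH 7.4, 0.01% Tween-20, then compound added for 30 min. AlphaScreen streptavidin donor/nickel chelate acceptor beads (10 ug/mL final), 30 min dark, luminescence read.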
JMJD2A Tudor inh: qHTS Assay for Inhibitors of JMJD2A-Tudor Domain | Potency, µM (highest dose often 114 µM), inactives show top-dose activity change, negative = inhibition, actives largely listed as inhibitors | AID 504339, 2011 | AlphaScreen JMJD2A-Tudor / H3K4me3 peptide binding | 390,000 compounds, 4.4% hits; also: % is scaled to controls: 0 for no effect and ±100 for the full control effect; nearly all actives have a fitted effect of over 50% in size
BAZ2B block: qHTS Assay for Inhibitors of BAZ2B. Bromodomain adjacent to zinc finger domain protein 2B (Homo sapiens), Q9UIF8. AlphaScreen BAZ2B-H3K14Ac peptide displacement. AID 504333, 2011. Potency, µM (top dose mostly 114 µM), for the others: at the highest dose activity change, negative = inhibition, hits mostly inhibitors. 360,000 compounds, 4.4% hits; also: % is scaled to controls: 0 for no effect and ±100 for the full control effect; nearly all actives have a fitted effect of over 60% in size
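Complex of BAZ2B and biotin-H3K14Ac (50 nM apiece) forms over 30 min at RT, then faces library compounds up to 110 uM for another 30 min; AlphaScreen beads added, 20 min dark incubation, luminescence read.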
An asterisk follows results filed as active; u = inconclusive; x = no result given; [ ] = another dose, or the depositor's remark. Calls follow the shape of the dose curve; as a rule, active = well fitted curve in the direction sought with a large enough effect; inconclusive = small, poorly fitted or top-dose-only effect, or another doubt; inactive = no such curve, though single readings can be large; an effect the other way counts as inactive or inconclusive. Potency is read from the fitted curve at half-maximal effect.

SMILES | L3MBTL1 inh | G9a block | Sfp inh | HP1b chromo inh | JMJD2A Tudor inh | BAZ2B block
CCn1c(=O)c(=O)[nH]c2cc(C(=O)NC3CCCC3)ccc21 | 7.8% | 0.0% | 17.6% | -15.0% | 12.6µM* | -1.5%
O=C(O)c1ccccc1NCCO | x | 50.1µM* | -6.1% | 15.5% | -15.7% | x
CSCc1nnc(NC(=O)c2ccc(S(=O)(=O)N(C)C)cc2)o1 | u | 1.3% | u | 13.5% | 20µM* | -1.6%
O=C(/C=C/c1ccccc1)c1cc(Br)ccc(=O)c1O | x | 12.6µM* | 15.8µM* | u | 56.2µM* | 44.7µM*
OC(COc1ccc2c(c1)OCO2)CN1CCN(c2ccc(F)cc2)CC1 (configuration not stated) | -15.7% | 50.1µM* | 9.9% | 31.2% | -10.7% | u
Cc1cc(=O)oc(C)c1C(=O)N[C@@H](Cc1ccccc1)C(=O)O | x | -45.0% | 13.0% | 38.5% | -6.0% | -2.1%
CCCCCOc1ccc(C(=O)N(Cc2ccccc2)C2CCS(=O)(=O)C2)cc1 (configuration not stated) | x | -3.2%[59 µM] | x | 30.1% | -7.0% | -8.7%
Cc1nc(CS(=O)(=O)c2ccccc2)cc(Sc2ccc(Cl)cc2Cl)n1 | 5.5% | 36.0%[59 µM] | -0.5% | 33.1% | -6.4% | 5.2%
CCOc1cc2[nH]c(=S)n(Cc3ccc(C(=O)NCCCN(CC)CC)cc3)c(=O)c2cc1OCC | x | 35.5µM* | -2.6% | -3.8% | u | -17.4%
COc1cc(OC)cc(-c2n[nH]c(=S)n2-c2ccc3c(c2)OCCO3)c1 | -2.1% | 3.55µM* | -21.7% | 13.8% | 4.47µM* | -25.1%
CC(C)[C@@H](CC(=O)N[C@@H]1CCNC[C@H]1C(=O)N[C@H](CC(=O)N[C@@H](CCC(=O)O)CC(=O)O)Cc1ccccc1)NC(=O)C[C@H](CO)NC(=O)[C@@H]1CCCC[C@H]1N | x | x | -20.8% | x | x | x
Cc1ccc(S(=O)(=O)CC(c2ccccc2)N2CCOCC2)cc1 (configuration not stated) | x | 11.4%[59 µM] | 21.0% | 9.2% | -9.4% | 4.1%
O=C(O)/C(=C\c1ccco1)NC(=O)c1ccccc1 | -13.3% | -22.5%[59 µM] | -26.8% | 39.0% | -4.8% | -29.5%
Cc1nc2ccc(NC(=O)CSc3nnc(C)s3)cc2[nH]1 | x | 39.8µM* | 3.5% | 21.1% | -14.1% | 0.5%
COC(=O)C1=C(C)N(Cc2ccco2)C(=O)N[C@H]1c1ccc(Br)cc1 | -8.8% | 50.1µM* | u | x | x | u
COc1cccc(CN(C)C(=O)CNC(=O)c2cccs2)c1OC | 4.6% | -7.1% | x | 40.5% | -1.4% | 5.3%
Cc1onc(-c2ccccc2)c1C(=O)NC(=S)NNC(=O)c1ccncc1 | 7.0% | 3.8%[59 µM] | -1.4% | 5.2% | -12.6% | 2.4%
CC(=O)c1ccc(NC(=O)CSc2nccn2Cc2ccco2)cc1 | x | -2.1%[59 µM] | x | 14.4%[57 µM] | -17.7% | -16.4%
COC(=O)/C(=C1\OC(=O)C(c2ccccc2)C1=O)c1ccccc1 (configuration not stated) | x | x | 27.1% | x | x | x
COc1ccc(CC(=O)NCCc2sc(-c3ccc(Cl)cc3)nc2C)cc1OC | x | 14.9%[59 µM] | x | 17.1%[57 µM] | -23.0% | -7.4%
CCOC(=O)NC(=O)/C(C#N)=N\Nc1ccc(Cl)cc1 | x | -25.2% | -6.9% | -8.6% | -23.4% | -37.2%
COc1ccc(OC)c(C2C(C(C)=O)=C(O)C(=O)N2CCc2ccc(OC)c(OC)c2)c1 (configuration not stated) | -1.4% | u | -13.7% | 24.9% | -29.4% | -5.0%
c1ccc(-c2cnc(CSc3ncnc4sccc34)o2)cc1 | 1.4% | 14.1µM* | 50.1µM* | 88.9% | -1.4% | 5.3%
Cc1cc(C)cc(NC(=O)CCN2C(=O)c3ccccc3Sc3ncccc32)c1 | x | u | x | 41.0% | -24.5% | -13.2%
C=CCc1ccccc1OCC(O)CN1CCOCC1 (configuration not stated) | x | x | x | 44.6% | -14.8% | x
